# Screening data deposited in PubChem by National Center for Advancing Translational Sciences (NCATS).
# Shown are actives, neighbours in structure and some others; about 1.2% of the full set was active somewhere.
# NS1 inh – blocks influenza NS1 protein function. Potency, µM (highest dose often 46.1 µM), inactives show at the top dose activity, positive = more growth. actives 0.4% (n = 270,000); calls by dose curve; also: actives are rising curves; nearly all actives have a fitted effect of over 50% in size
#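 Recovery from NS1-induced slow growth read by OD600 in budding yeast switched to galactose assay medium (pH 6.0, -URA) at 1:100 dilution. Compound 23 nl per well; the matching strain lacking NS1 serves as control.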
# FBPA Giardia inh – blocks Giardia fructose-bisphosphate aldolase activity. actives 0.71% (n = 290,000). Potency, µM (highest dose often 59.6 µM), for inactives: at the highest dose activity, negative = inhibition, usual class: inhibitors. purified Giardia FBPA. A8B2U2; also: % is scaled to controls: 0 for no effect and ±100 for the full control effect; nearly all actives have a fitted effect of over 55% in size
# Target sequence (A8B2U2 whole entry, looked up): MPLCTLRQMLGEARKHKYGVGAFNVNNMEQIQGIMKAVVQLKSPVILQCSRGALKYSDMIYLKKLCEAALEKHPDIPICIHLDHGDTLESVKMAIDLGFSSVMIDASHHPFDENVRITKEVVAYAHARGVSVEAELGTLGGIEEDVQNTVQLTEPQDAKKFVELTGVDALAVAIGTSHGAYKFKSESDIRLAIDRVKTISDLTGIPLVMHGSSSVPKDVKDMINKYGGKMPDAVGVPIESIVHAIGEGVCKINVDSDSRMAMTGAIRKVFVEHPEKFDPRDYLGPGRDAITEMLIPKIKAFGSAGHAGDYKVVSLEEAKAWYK
#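 40 nM FBPA preincubated 10 min at RT with compound (up to 57.5 uM final), then substrate plus GAPDH/TPI/NAD/arsenate coupling and diaphorase/resazurin added. Fluorescence read after 20 min at RT, 525/598 nm.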
# Tb PYK inh – inhibitors of Trypanosoma brucei pyruvate kinase; TbPYK enzyme, Kinase-Glo Plus ATP luminescence, 45 min; Potency, µM (top dose mostly 76.8 µM), for the others: at the highest dose activity, negative = inhibition, most hits filed as inhibitors; actives 0.12% (n = 410,000); Q57TT1; also: % is scaled to controls: 0 for no effect and ±100 for the full control effect; nearly all actives have a fitted effect of over 50% in size
#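 Assay buffer: 50 mM TEA pH 7.2, 100 mM KCl, 10 mM MgCl2, 0.05% BSA, 0.01% Tween-20. Pyruvate kinase from T. brucei plus substrate met compound, then ADP (130 uM final). Luminescence was read post 45 min RT.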
# LmPK inh – LmPK (Leishmania mexicana) enzyme inhibition. purified LmPK, Kinase-Glo ATP luminescence, 1 h. Potency, µM (doses to about 57.5 µM), for the others: at the top dose activity change, negative = inhibition, most hits filed as inhibitors. actives 0.37% (n = 290,000); also: % is scaled to controls: 0 for no effect and ±100 for the full control effect
#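 Screened at intermediate enzyme activity to detect both inhibitors and activators: LmPK at 0.1 nM, with a 0.5 nM enzyme column as activation reference. PEP 0.5 mM, ADP 0.1 mM; ATP detected by luminescence after 1 h.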
# AMA1 RON2 block – AMA1-RON2 (P. falciparum) interaction inhibition. AlphaScreen AMA1-biotinylated RON2 peptide binding. Potency, µM (titrated, usually from 58.2 µM), without a hit: top-dose activity change, negative = inhibition, hits mostly inhibitors. actives 0.2% (n = 360,000). AID 720542;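 also: 0% = vehicle wells and -100% = peptide control; nearly all actives have a fitted effect of over 45% in size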
#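 AMA1 (3D7) with his tag at 25 nM final met compounds first, then biotinylated RON2 peptide at 25 nM; detection used donor plus acceptor beads, 10 µg/mL apiece, read by AlphaScreen after 30 min at room temperature.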
# Starred values were filed as active, the others as inactive; ? = inconclusive; nt = not tested or not shown; [ ] = remark or other dose. Unless noted, calls follow the shape of the dose curve; as a rule, active = well fitted curve in the direction sought with a large enough effect; inconclusive = small, poorly fitted or top-dose-only effect, or another doubt; inactive = no such curve, though single readings can be large; an effect the other way counts as inactive or inconclusive. Potency is read from the fitted curve at half-maximal effect.
SMILES,NS1 inh,FBPA Giardia inh,Tb PYK inh,LmPK inh,AMA1 RON2 block
COc1ccc(-c2nc(-c3ccccc3)c(-c3cc([N+](=O)[O-])ccc3C)[nH]2)cc1O,21%,-18%,-4%,2%,-20%
CCCC[C@@H](CC)COC(=O)C[C@H](C(=O)OC[C@H](CC)CCCC)S(=O)(=O)O,nt,nt,-7%,nt,nt
COc1ccccc1N1C(=O)C2CC(C)=C(C)CC2C1=O (stereo unspecified),-4%,2%,1%,-2%,-4%
CCCC(=O)Nc1nnc(-c2ccco2)s1,-19%,-7%,1%,0%,-4%
CC1CN(CN2C(=O)c3ccccc3C2=O)CC(C)O1 (stereo unspecified),11%,0%,-1%,3%,-5%
Cc1cc(N)ccc1N1CCCC1,6%,?,6%,-12%,16µM*
COc1cccc2c1nc(C)c1cc(C)oc12,-7%,3%,4%,4%,0%
Cc1ncc(N=Nc2ccccc2Cl)c(-c2ccccc2)n1,-11%,0%,0%,1%,25µM*
Cc1[nH]c2ccccc2c1NC(=O)CN1CCN(c2cccc(C(F)(F)F)c2)CC1,-131%,2%,-2%,4%,-5%
COc1cc(C)c(NC(c2ccccc2)c2ccccc2)cc1OC,nt,-5%,-1%,0%,35µM*
Oc1cccc(C(Nc2ccccn2)c2ccc3cccnc3c2O)c1Cl (stereo unspecified),nt,nt,87%,nt,nt
C/C(=C(/CCOC(=O)c1ccccc1)SS/C(CCOC(=O)c1ccccc1)=C(\C)N(C=O)Cc1cnc(C)nc1N)N(C=O)Cc1cnc(C)nc1N,nt,nt,-10%,nt,nt
O=C(N/N=C/c1ccc2c(c1)OCO2)c1ccccn1,-4%,-23%,-17%,11µM*,48%
O=C(N/C(=C\c1ccco1)C(=O)N1CCCC1)c1ccccc1,4%,-10%,-3%,-2%,-10%
CCOc1ccc(Br)cc1C1C(C(=O)OC)=C(C)NC2=C1C(=O)c1ccccc12 (stereo unspecified),nt,nt,-2%,nt,nt
COc1cc(NS(=O)(=O)c2cccc([N+](=O)[O-])c2)c2ncccc2c1,nt,16µM*,nt,nt,nt
CC(C)c1ccc(/C=N/NC(=O)c2ccccn2)cc1,-37%,-17%,-16%,14µM*,106%
Cc1ccc(CC(=O)Nc2c(C(=O)N3CCN(c4ccccc4)CC3)oc3ccccc23)cc1,nt,nt,-3%,nt,nt
C=C1C(=O)OC2C[C@@]3(C)CCCC(C)C3=CC12 (stereo partly specified),nt,-1%,nt,nt,nt
COC(=O)C1=C(C)N(Cc2ccc(C)cc2)C(=O)/C1=C\c1cc(OC)c(OC)c(OC)c1,23%,-12%,-4%,1%,35µM*
COC(=O)c1ccccc1-c1ccc(/C=N/NC(N)=O)o1,4%,-8%,3%,-4%,-23%
CC1(C)OC(=O)C(=Cc2ccc(-c3ccc(S(N)(=O)=O)cc3)o2)C(=O)O1,nt,-8%,22µM*,-1%,-3%
Oc1ccc(NCc2cccc(OCc3ccc(F)cc3)c2)cc1,7%,18µM*,?,-2%,31%
S=c1[nH]nc(-c2cc(-c3ccco3)[nH]n2)n1-c1cccc2ccccc12,23%,-29%,?,7.9µM*,-6%
Cc1cc(C)n(-c2nc(C)c(C)c(=O)n2CC(=O)Nc2ccc([N+](=O)[O-])cc2)n1,nt,nt,4%,nt,nt
O=C(O)c1cc(O)c2c(c1)[C@H]([C@H]1c3cc(C(=O)O)cc(O)c3C(=O)c3c(O[C@@H]4O[C@H](CO)[C@@H](O)[C@H](O)[C@H]4O)cccc31)c1cccc(OC3O[C@H](CO)[C@@H](O)[C@H](O)[C@H]3O)c1C2=O (stereo partly specified),nt,nt,?,nt,0.89µM*
COC(=O)c1ccc(C(NC(=O)OCc2ccccc2)/C(F)=C/[C@@H](C)C(=O)NCc2cc(F)cc(F)c2)cc1 (stereo partly specified),nt,2%,nt,nt,nt
